From paper PMC12136788
The full ranking holds about 24,000 sequences; the median of “enrichment r” is about 0.99, and the highest 2% start at about 3.7. The list is a sample of the results.

T1: UNK ZnF1-3 (human, UniProt Q9C0B0 31-174)
T1 sequence: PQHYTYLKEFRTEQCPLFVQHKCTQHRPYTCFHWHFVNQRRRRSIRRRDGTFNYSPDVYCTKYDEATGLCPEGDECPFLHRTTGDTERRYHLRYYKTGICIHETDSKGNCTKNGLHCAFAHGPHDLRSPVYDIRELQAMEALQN

B1: 12329608_12331292_3055_3pUTR_ENSMUSG00000032625_ENSMUST00000046121|mouse|control|control (ssRNA)
RNA: GGGAGUUCUACAGUCCGACGAUCGAGGGUACAAAUGAGAGUUUUUACAUUUUUCCUUCUUUUUACUUUUCCCAACAAUAGCACGCUUUCUGGUCCUAACUGCACCGCAGUCUCCGUUGCAUGAAGAAAACUUGGACCAGCUGGCAACAGAGGAUUGAGCAUCA
B2: chr7:28421298:28421299:+_ENSMUSG00000004056_ENSMUST00000051356|mus_hu|FALSE|FALSE (ssRNA)
RNA: GGGAGUUCUACAGUCCGACGAUCCAUCAUCUCGUACAUGACCACACCCAGCCCCCACCAGUCCACGGCCCGGCCAUAGUCAUUGUCCUCCAGCACCUCAGGCGCCAGGUACUCCGGGGUCCCACAGAAGGUUUUCAUGGUGGCCAACAGAGGAUUGAGCAUCA
B3: chr7:151048522:151048523:+_ENSG00000013374_ENST00000566856|hu_mus|hu_hu_hu_mus_True|48_108 (ssRNA)
RNA: GGGAGUUCUACAGUCCGACGAUCCUGCUUCUUAUUUAUUACGAUCUUGAUGUAAUUUUCUUGAAAUCCGAAAGUUUCAGCUAUUUGGGACCUCAGUUCUCUACCAGUGACAUGCAAGCGGGUCUCCAACAAGCUUUUCUUAUCCAACAGAGGAUUGAGCAUCA
B4: chr7:52357369:52357370:-_ENSMUSG00000003420_ENSMUST00000003512|mus_hu|FALSE|FALSE (ssRNA)
RNA: GGGAGUUCUACAGUCCGACGAUCGUGCUCCCGCAGGCGGUGCGGGCAGGAGAAUAGCAGGAAGGUGAGCUCCUUGUUGGCCGCCUUGUCCUGCUGCUGCCACCGCUGACUGAUAGCCAGGGCCUCGGGCCAGUCCCCACCCCACAACAGAGGAUUGAGCAUCA
B5: chr5:132440482:132440483:+_ENSG00000170606_ENST00000304858|hu_hu|FALSE|FALSE (ssRNA)
RNA: GGGAGUUCUACAGUCCGACGAUCUUAAAGCAUAAUUAGAGCUCCUGCCAUGUAAGUCAUAAUGAAAAGUCUGCUGGAUAGCUAGAGCUGUAGCUAUAGCUCAACUUUCCAAAACAAACUUAUUCUUGUAGACACAUGGUUAAACAACAGAGGAUUGAGCAUCA
B6: chr8:101271117:101271118:-_ENSG00000034677_ENST00000519449|hu_mus|motif|central (ssRNA)
RNA: GGGAGUUCUACAGUCCGACGAUCGCAAUCACUGGAGCCGUGACUACAGGACGUUCUCAUGCUUUCUAAGUCUGAGCAGCGGAAUUCAGAAAAAUGACUGGAGUGGGAAUCUGCUACAGACGGCAUGCUGUCACUGAGGGAUGGCAACAGAGGAUUGAGCAUCA
B7: 46683936_46684056_841_CDS_ENSMUSG00000033319_ENSMUST00000036226|mouse|control|control (ssRNA)
RNA: GGGAGUUCUACAGUCCGACGAUCUCGAAGAGGAGUUGAGUUGGUUAAAGUCGUGUUGUUGACAGAUGCUCCGUGAUUUAACAAAGACUGGACAACCUUCAGAUGUCCUGCUGCAGAAGCGGCCCAUAAAGGGGGGGCCCCCUCCAACAGAGGAUUGAGCAUCA
B8: chr22:36164377:36164378:-_ENSG00000100320_ENST00000405409|hu_mus|FALSE|FALSE (ssRNA)
RNA: GGGAGUUCUACAGUCCGACGAUCACGGCCCUCUACCACGGUGCCGUGCAAUUUCUCCCUGGCCCUGUCUGCAUCAGCACUAUUCUCGAAAGUUACGAACCCGAAUCCCUUGGAGCCGCGCUCAUUAAAGAUUAUUUCCACAUCCAACAGAGGAUUGAGCAUCA
B9: chr17:3572670:3572671:+_ENSG00000127774_ENST00000248378|hu_hu|FALSE|FALSE (ssRNA)
RNA: GGGAGUUCUACAGUCCGACGAUCGUAGGUGAAGAGGCCCCCGAUGAGGCCUCCUGUAAAGAGAGGUCUCCGUGAUUUGAAAUAUUUGUUCCACCUCCUUCCCGCCUUGAGAAUGAGGAGCAGGGAGAGCAGGACGGAGGCGAGCAACAGAGGAUUGAGCAUCA
B10: chr2:47387770:47387771:-_ENSG00000143933_ENST00000272298|hu_mus|hu_hu_hu_mus_True|1_38 (ssRNA)
RNA: GGGAGUUCUACAGUCCGACGAUCAAGGUUUAAGGACAAUGACAGUAAGAUAAGGGAAGAAAACAUGGAGGAAUGAAGUCCUAAUUACUAUACAUGCAUAUUUUUUUACAGUAGGGGGGGGGAACCUUUUACAGAUAUUACAAACAACAGAGGAUUGAGCAUCA
B11: chr9:35286173:35286174:+_ENSMUSG00000038119_ENSMUST00000042842|mus_mus|FALSE|FALSE (ssRNA)
RNA: GGGAGUUCUACAGUCCGACGAUCAGUAUUAUUGUUACUUGAUGGAACAUACGUCCAUUUCAGCAUGAUCUGAGUGUCGCUAACAGCCUCUGUGUAUGCGAUGUGAGGUCCAGUUAUUGGGCGAUUGGAAAAACGAUUUGGGAACAACAGAGGAUUGAGCAUCA
B12: chrX:98862621:98862622:+_ENSMUSG00000034160_ENSMUST00000044475|mus_hu|mus_mus_mus_hu_False|58_88 (ssRNA)
RNA: GGGAGUUCUACAGUCCGACGAUCCUGCAUCUCCUUUAGAGUGUUUCCCAUAUUGGAGUAGGCAUCAGCAAAGGUAGGACUAAUUCGAAUAGCCUCCUUAUAAUGCAUCAGAGCUUCCUGCAGUUUUCCCUGCUGCUGCAGUACCAACAGAGGAUUGAGCAUCA
B13: chr2:32089778:32089779:+_ENSMUSG00000039262_ENSMUST00000036691|mus_hu|FALSE|FALSE (ssRNA)
RNA: GGGAGUUCUACAGUCCGACGAUCUAAACAAGCUGCACAUUACACCUCUAGCCAUCGUCUGCCCUUUCAAAUAUCUGGUCUACAUGGAAAGACAAAGAGGAAAGGCCAAAACAUAAACAAAAGGAAACAAAAACAAAACACAACCAACAGAGGAUUGAGCAUCA
B14: chr5:28742860:28742861:+_ENSMUSG00000048271_ENSMUST00000114884|mus_mus|FALSE|FALSE (ssRNA)
RNA: GGGAGUUCUACAGUCCGACGAUCAGAAUCUCUUGAAAAAGAAAAGGUGAGAUUUCCUCCUCAAGAAGAGUAUCAAUAUAAUAAGGAUUUAACAAAUGUGGCCAAGCCAAGGGCAGCAUAAGGUUAUGUUCAGGUAAGCAGCUGCAACAGAGGAUUGAGCAUCA

The binders below were run against T1, UNK ZnF1-3 (assay: nsRBNS (natural sequence RNA bind-n-seq); RBNS binding buffer (assumed for nsRBNS): 25 mM Tris pH 7.5, 150 mM KCl, 3 mM MgCl2, 0.01% Triton X-100, 500 ug/ml BSA, 20 U/ml SUPERase-In, 4 C; UNK is unkempt and MSI1 is Musashi-1; names of the RNAs are library labels; protein concentration not given here; high values mean tight binding).

Binder | binding signal [enrichment R]
B1 | 0.4
B2 | 1.8
B3 | 0.712
B4 | 0.754
B5 | 0.424
B6 | 1.45
B7 | 1.3
B8 | 1.19
B9 | 1.1
B10 | 2.41
B11 | 0.899
B12 | 0.89
B13 | 2.59
B14 | 1.72
